This is an account of results in PubChem BioAssay.

SMILES strings stand for the structures. Activity calls are given as the source filed them. No rule for the calls is given here.

The experiment can be described thus: Brca1-Bard1 BiLC signal decrease – luminescence, single concentration, counter-screen for Mdm2/MdmX interaction inhibitor project, confirmation (AID 504668). The settings on record: Brca1/Bard1 bimolecular luciferase complementation counterscreen, at 8 µM, active compounds read high.
As for `CCN(CC)S(=O)(=O)c1cc(OC)ccc1N=Nc1ccc(O)c2ncccc12`, the inhibition (usually how much of the control response was suppressed) was 35.8% (active).

On to `Cc1ccccc1-c1nc(CN2CCC(C(=O)NCCCN3CC(C)CC(C)C3)CC2)c(C)o1` (stereo not given), for which the inhibition was 25.7% (active).

On to `Cn1nnnc1Sc1ncnc2scc(-c3ccccc3Br)c12`, for which the inhibition was 25% (active).

`C/C(=N\NC(=O)c1cccc2ccccc12)c1ccccn1`: the inhibition was 29.9% (active).

On to `Clc1ccc(C2=Nn3c(nnc3-c3n[nH]c4c3CCC4)SC2)cc1Cl`, for which the inhibition was 34% (active).

On to `Cc1ncc(CO)c(/C=N/Nc2ccc(C(F)(F)F)cn2)c1O`, for which the inhibition was 33.8% (active).

For `CCCC(=O)NC(NC(=S)Nc1ccc(N=Nc2ccccc2)cc1)C(Cl)(Cl)Cl` (stereo not given), the inhibition is 32.4% (active).

`O=C(CCCN1C(=O)/C(=C\c2cccs2)SC1=S)Nc1ccc(O)cc1`: the inhibition is 31.8% (active).

In the case of `CCN(CC)C(=O)N1c2ccccc2C=Cc2ccccc21`, the inhibition was 33.7% (active).

Consider `O=C(CN1CCCc2ccccc21)N/N=C/c1c(O)ccc2ccccc12`, for which the inhibition was 30.3% (active).

In the case of `C=CCC(Nc1ccccc1)C12C=CC(O1)C(C(=O)OC)=C2C(=O)OC` (stereo not given), the inhibition was 31.4% (active).

For the compound `C(=N\Nc1nc(-c2ccccn2)nc2ccccc12)/c1ccccc1`, the inhibition is 26.1% (active).

In the case of `Cc1ccc(-c2oc3ccccc3c(=O)c2O)cc1`, the inhibition is 24.8% (active).

On to `COc1cccc(-c2nnc(NC(=O)c3ccc(S(=O)(=O)N(CC(C)C)CC(C)C)cc3)o2)c1`, for which the inhibition was 24.3% (active).

In the case of `Cc1cccc(Cn2nc(C(C)(C)C)cc2C(=O)Nc2ccc(F)cc2)c1`, the inhibition is 31.2% (active).

Turning to `O=C(NN=C(c1ccccc1)c1ccccn1)c1ccccc1`, the inhibition was 27.4% (active).

Consider `COc1cccc(/C=C2\SC(=S)N(CCCC(=O)N3CCCC3)C2=O)c1`, for which the inhibition was 35% (active).

`CC[C@]1(C(=O)OC)[C@H]2C(=O)N(Cc3ccccc3)C(=O)[C@H]2[C@H]2CN=C(SCc3ccccc3)N21`: the inhibition was 35.8% (active).

Consider `CN1CCN(C(=O)CCCN2C(=O)/C(=C/c3cccc(Br)c3)SC2=S)CC1`, for which the inhibition was 29.2% (active).

In the case of `CN1CCN(C(c2ccc(C(F)(F)F)cc2)c2cc(Cl)c3cccnc3c2O)CC1` (stereo not given), the inhibition is 24.6% (active).

Consider `CCCC(=O)NC(c1ccc(OC)c(OC)c1)c1cc(Cl)c2cccnc2c1O` (stereo not given), for which the inhibition was 27.9% (active).

For `CCc1nc(Nc2ccncc2)c2oc3ccccc3c2n1`, the inhibition was 31.6% (active).

As for `CC(C)Cc1nc(Nc2ccc(S(=O)(=O)N3CCCC3)cc2)c2nnn(Cc3ccccc3)c2n1`, the inhibition was 24.1% (active).

Turning to `CCCCCCCCCCOC(=O)Cn1c(COc2cccc(C)c2)[n+](C)c2ccccc21`, the inhibition was 24.9% (active).

For the compound `Cc1ccc(S(=O)(=O)CCc2nc3ccccc3n2CCC#N)cc1`, the inhibition was 32.2% (active).

On to `COc1ccc([N+](=O)[O-])cc1NC(=S)NC(NC(=O)C(c1ccccc1)c1ccccc1)C(Cl)(Cl)Cl` (stereo not given), for which the inhibition was 29.2% (active).

With `Cc1cc(C)cc(NC(=O)CSc2ccc(-c3ccccn3)nn2)c1`, the inhibition was 31.7% (active).

Consider `Cc1ccc(-c2csc(=Nc3cccnc3)n2CCCn2ccnc2)cc1C`, for which the inhibition was 24.3% (active).

`C=CCn1c(SCC(=O)Nc2ccc(F)cc2F)nc2c([nH]c3ccccc32)c1=O`: the inhibition was 26.8% (active).

As to `O=C(NNc1c2ccccc2nc2ccccc12)C(O)c1ccccc1` (stereo not given), the inhibition was 34.4% (active).

As for `CCCCN1/C(=C/c2ccc3ccccc3[n+]2CC)Sc2ccccc21`, the inhibition was 32.5% (active).

For `O=C(CCCN1C(=O)/C(=C\c2cccs2)SC1=S)Nc1cccnc1`, the inhibition was 25.5% (active).

As for `CCN(CC)CCNc1cc(C)nc2c1C(=O)C(=O)C=C2N1CCCCC1`, the inhibition is 28.9% (active).

As for `CCOc1cc(CNCCO)cc(Br)c1OCc1ccc(Cl)cc1Cl`, the inhibition is 25.5% (active).

For the compound `Oc1ccc(Br)cc1CNc1cccc2cccnc12`, the inhibition was 25.6% (active).

Consider `CCOC(=O)c1cccc2c1-c1ccccc1/C2=N/O`, for which the inhibition was 30.6% (active).

Regarding `COc1ccc(C)cc1NC(=O)c1ccccc1NS(=O)(=O)c1ccc(Cl)s1`, the inhibition is 32.4% (active).

In the case of `CC(C)[C@H](NC(=O)c1ccccc1Cl)C(=O)Nc1nc(-c2ccccn2)cs1`, the inhibition is 35.6% (active).

For the compound `CCOC(=O)COc1ccc(/C=C/[N+](=O)[O-])c(OCC(=O)OCC)c1`, the inhibition is 23.7% (active).

For the compound `Cn1cccc1-c1cc(C(=O)N/N=C/c2cc(Br)ccc2O)[nH]n1`, the inhibition was 25.9% (active).
